# Laboratory results from PubChem BioAssay AID504466 (National Center for Advancing Translational Sciences (NCATS), 2011).
# About 4,200 (1.3%) of roughly 330,000 compounds were called active. Inconclusive results (about 6%) are left out. Many of the other results were omitted from the sample, so actives are more common in it than they were. Values without a mark were called inactive. Calls come from the whole dose curve; as a rule, active = well fitted activation curve with a large enough effect; inconclusive = small, poorly fitted or top-dose-only effect; inactive = no such curve, though single readings can be large or run the other way.
# Assay: qHTS screen for small molecules that induce genotoxicity in human embryonic kidney (HEK293T) cells expressing luciferase-tagged ELG1; note: nearly all actives have a fitted effect of over 60% in size; for activity change, positive = activation: % of control where 0% means no effect
# Conditions: HEK293T ELG1-luciferase reporter, luminescence, 16 h; series mostly up to 46 µM; activity change, positive = activation: at the top concentration
# Outline: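 Screening used a luciferase reporter fused to human ELG1 in HEK293T cells. Luminescence was read on a CCD plate imager after 16 hr exposure and 30 min ONE-Glo incubation.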
# Potency is the fitted concentration of half-maximal effect.
Structure (SMILES),"activity change, positive = activation [%]",Potency
Cc1ccc(C)c(C(C)NC(=O)C2CCCO2)c1 (centres undefined),-2.35,–
COc1ccc2oc(=O)c(C(=O)N3CCCc4ccccc43)cc2c1,-9.84,–
CCCCNC(=O)C(C)N(CCN(C)C)C(=O)CCCCCN1C(=O)NC(c2ccc(Cl)cc2)C(C(=O)OCc2ccccc2)=C1C (centres undefined),-3.93,–
COc1cccc(OCC(=O)Nc2ccccc2C(N)=O)c1,–,5.17 µM (active)
Cc1ccc(NC(=O)NC(=O)c2ccccc2)cc1F,28.6,–
Cc1nnc(NC(=O)c2ccc3nccnc3c2)s1,15.1,–
COc1ccc(-c2noc(CCCC(=O)NC3CCCC3)n2)cc1OC,-5.32,–
Cc1cccc(-n2ncc3c(=O)[nH]c(SCC(=O)Nc4cc(C)on4)nc32)c1,-3.13,–
CCCCOc1ccc(-c2nnc(-c3ccco3)o2)cc1,–,3.66 µM (active)
Cc1ccc(C(=O)Nc2ccc3c(c2)OCCO3)cc1S(=O)(=O)N1CCOCC1,10.5,–
CCc1c(C)nc2cc(-c3cccs3)[nH]n2c1=O,–,20.6 µM (active)
Cc1ccc(NC(=O)C2CCC(C(C)(C)C)CC2)cc1S(=O)(=O)N1CCOCC1 (centres undefined),-11,–
CC(=O)Nc1ccc(S(=O)(=O)NCCC(=O)N2CCN(c3ccccc3Cl)CC2)cc1,-2.27,–
Cc1ccc(C)c(N2CCN(C(=O)CCc3nc(-c4cccc(C(F)(F)F)c4)no3)CC2)c1,11.2,–
COc1ccc(C2=NN(c3nc4ccccc4s3)C(=O)C2)cc1,-0.0195,–
COC(=O)[C@]1(Cc2ccccc2)N[C@H](CN(C)S(=O)(=O)c2ccc(F)cc2)[C@@H]2C(=O)N(Cc3ccccc3)C(=O)[C@@H]21,-1.12,–
O=C(CCNC(=O)c1ccccc1)NN=Cc1ccc(Br)o1,-0.0854,–
COc1ccc2nc(SCc3ccccc3)nc(C)c2c1,–,3.66 µM (active)
CC(=O)Nc1ccc(NC(=O)COC(=O)C2CCC(C(C)(C)C)CC2)cc1 (centres undefined),-0.905,–
Cc1noc(C)c1S(=O)(=O)N(C)C[C@H]1Oc2ccc(NC(=O)C3CCCCC3)cc2C(=O)N([C@H](C)CO)C[C@@H]1C,5.56,–
CCN(CC(=O)NCc1ccc(F)cc1)S(=O)(=O)c1ccc(Cl)s1,-3.18,–
Cc1ccc(S(=O)(=O)N2CCN(C(=O)Cn3c(=O)cnc4ccccc43)CC2)c(C)c1,-6.79,–
CC(OC(=O)c1ccc(Cl)cc1O)C(=O)NCCC1=CCCCC1 (centres undefined),-1.69,–
CCc1ccc(C(=O)COC(=O)c2ccco2)cc1,–,23.1 µM (active)
CCn1c(SCC(=O)Nc2ccc3c(c2)OCCO3)nnc1C(C)C,0.0765,–
Oc1c(Br)cccc1/C=N/Nc1c(F)c(F)c(F)c(F)c1F,-4.64,–

Structure (SMILES),"activity change, positive = activation [%]",Potency
O=C(COC(=O)c1ccccc1O)NCc1ccco1,1.74,–
CN(CC(=O)NCCc1ccc(S(N)(=O)=O)cc1)CC(=O)Nc1ccc(Cl)cc1,0.0154,–
O=C(Cn1cnc2ccccc2c1=O)NNC(=O)c1ccccc1F,0.474,–
COC(=O)[C@@]1(C)[C@H]2C(=O)N(Cc3ccccc3)C(=O)[C@H]2[C@H]2CN=C(SCC3CC3)N21,1.44,–
CC(NC(=O)COC(=O)Cn1cc(C(F)(F)F)ccc1=O)c1ccccc1 (centres undefined),-0.165,–
CCN(CC(=O)NC(C)C)C(=O)c1cc(S(=O)(=O)N2CCCCC2)ccc1N1CCCCC1,2.3,–
COc1ccc(COC(=O)c2n[nH]c3ccccc23)cc1F,–,14.6 µM (active)
O=C(NCCC(=O)N1O[C@@H]2C=C[C@H]1C2)OCC1c2ccccc2-c2ccccc21,5.79,–
CCC(=O)c1ccc(OCC(=O)OCC(=O)N2CCc3ccccc3C2)cc1,4.03,–
O=C(Nc1ccccc1)c1ccc2c(c1)OCCCO2,–,0.517 µM (active)
Clc1ccccc1SCc1nc2ccccc2[nH]1,15,–
O=S(=O)(NCC1CN(S(=O)(=O)c2ccc3c(c2)OCCO3)C1)c1c(F)cccc1F,-2.32,–
Cc1ccccc1N1CCN(CCCOc2ccc3c(C)cc(=O)oc3c2)CC1,0.148,–
Cc1ccccc1NC(=O)CSC(=O)c1ccccc1,-4.93,–
O=C(c1cnn(-c2ccc(Cl)cc2)c1)c1ccccc1O,–,7.3 µM (active)
CCN(C(=O)CSc1cccc[n+]1[O-])c1ccccc1,11.6,–
Cc1ccc2nc(N3CCN(C(=O)c4ccco4)CC3)sc2c1,11.9,–
C=C(C)CSc1nnc(-c2ccc(C)cc2)n1N,–,10 µM (active)
COc1ccc(Nc2nc(-c3ccccc3)cs2)cc1,–,0.58 µM (active)
CCOc1ccccc1Nc1nnc(SCC(=O)NCC2CCCO2)s1 (centres undefined),-2.62,–
COc1ccc(/C=N/OCC(=O)N(Cc2ccccc2)c2ccccc2C(=O)O)cc1,1.68,–
Cc1ccc(C(=O)NNC(=O)CSc2nnc3ccccn23)cc1,-1.99,–
C=CC[C@@H](CC(=O)N[C@H](CO)Cc1ccccc1)C(=O)N[C@H](C)COC(=O)[C@@H](CC=C)Cc1ccc(F)cc1,-3.07,–
COc1ccc(NC(=S)N2CCc3cc(OC)c(OC)cc3C2)cc1,-1.11,–
C[C@H](CO)N1C[C@H](C)[C@@H](CN(C)S(=O)(=O)c2ccc(F)cc2)Oc2c(NC(=O)Nc3ccccc3)cccc2C1=O,-6.35,–
COc1ccc(NC(=O)CS(=O)(=O)c2ccccc2)cc1,9.22,–

Structure (SMILES),"activity change, positive = activation [%]",Potency
CC1CCCCC1NC(=O)Cn1cnc2c1c(=O)n(C)c(=O)n2C (centres undefined),-0.309,–
Cc1ccc(S(=O)(=O)Cc2cc(-c3ccc(Cl)cc3)no2)cc1,-7.84,–
O=C(NCCOc1ccccc1)c1ccccc1,–,1.64 µM (active)
CCCN=C1N(C)C[C@@H]2[C@@H]3C(=O)N(Cc4ccccc4)C(=O)[C@@H]3[C@](C)(C(=O)OC)N12,0.158,–
C#CCOCCOCCOCCNc1nc(N2CCN(C(=O)[C@H](CCC(=O)O)n3cc(CN)nn3)CC2)nc(N2CCN(C(=O)[C@H](CCC(=O)O)n3cc(CN)nn3)CC2)n1,0.694,–
COc1ccc(-c2csc(-c3cccs3)n2)cc1OC,–,16.4 µM (active)
Cc1cccc(-c2noc(CCC(=O)NC3CCCC3)n2)c1,3.59,–
COc1ccc(S(=O)(=O)N2CCN(CC(=O)N3CCOCC3)CC2)cc1OC,0.561,–
CC[C@]1(C(=O)OC)[C@H]2C(=O)N(Cc3ccccc3)C(=O)[C@H]2[C@H]2CN=C(SCc3ccc(Cl)cc3)N21,-5.96,–
CN1C(=O)[C@H]2[C@@H](/C=C/c3ccccc3)N3C(=O)CN(Cc4ccc(-c5ccccc5)cc4)C(=O)[C@@]3(C)[C@H]2C1=O,-1.14,–
O=C(COC(=O)c1n[nH]c2ccccc12)NCc1ccccc1,7.07,–
O=C(CSc1nc2ccccc2c(=O)n1Cc1ccc(F)cc1)NCC1CCCO1 (centres undefined),0.695,–
CC(=O)Nc1ccc(-c2nc3ccccc3o2)cc1,–,3.26 µM (active)
COc1ccc2[nH]c3c(c2c1)CCN1C(=O)C(CC(=O)NCCCN(C)C)C[C@H](C(=O)N2CCOCC2)[C@@]31CCC1CCCC1 (some centres undefined),8.11,–
CC1(C)Cc2ccccc2/C(=C/C(=O)c2ccccc2)N1,-2.7,–
Cc1cccc(C)c1Nc1nnc(SCC(=O)NCCCN2CCCC2=O)s1,-2.8,–
CCOc1ccc(C(=O)Nc2ccncc2)cc1,2.31,–
Cc1ccnc(NC(=O)c2ccco2)n1,4.05,–
O=C(Nn1cnc2ccccc2c1=O)c1ccccc1,2.68,–
CCN(C[C@H]1N[C@@](Cc2ccccc2)(C(=O)OC)[C@H]2C(=O)N(Cc3ccccc3)C(=O)[C@@H]12)C(=O)c1ccc(C)cc1,-3.2,–
Oc1ccc(/C=N/Nc2nc(-c3ccccc3F)nc3ccccc23)c(O)c1,-11.4,–
COc1cccc(/C=C/c2ccc3ccccc3n2)c1OC(C)=O,–,0.206 µM (active)
COc1cc(SC)ccc1C(=O)NNC(=O)C1COc2ccccc2O1 (centres undefined),0.869,–
O=C(Nc1ncccc1O)c1ccc(S(=O)(=O)N2CCCC2)cc1,23.2,–
COc1ccc(OC)c(-c2csc(NC(=O)COC(=O)C3CC3)n2)c1,2.55,–
COc1ccccc1Cc1nc(-c2ccc(C)cc2)no1,–,18.4 µM (active)

Structure (SMILES),"activity change, positive = activation [%]",Potency
O=C(COC(=O)c1ccco1)Nc1ccc(Cl)cn1,0.922,–
Cn1nnnc1SCC(=O)Nc1sccc1C(N)=O,4.53,–
COc1ccc(S(=O)(=O)N2CCOCC2)cc1NC(=O)c1ccc(OCC(C)C)c(OC)c1,-1.88,–
O=C1/C(=C/c2cccs2)CCc2ccccc21,–,8.2 µM (active)
CC[C@]1(C(=O)OC)[C@H]2C(=O)N(Cc3ccccc3)C(=O)[C@H]2[C@H]2CN=C(SCc3ccccc3)N21,-1.3,–
Cc1cccc(C(=O)OCC(=O)Nc2ccc(F)cc2)c1,8.07,–
COc1ccc2nc(NC(=O)c3ccc(Br)s3)sc2c1,–,2.82 µM (active)
CSc1ccccc1NC(=O)c1cc(Cl)sc1Cl,-0.581,–
O=C(CN1C(=O)c2cccc3cccc1c23)Nc1ccccc1,-1.63,–
Cc1cc(OCc2cc(C(=O)NCc3cc(C(C)C)no3)no2)cc(C)c1Cl,–,3.66 µM (active)
Cc1cc(=O)oc2cc(OCCC[n+]3ccccc3)ccc12,2.93,–
Cc1noc(C)c1S(=O)(=O)N(C)C[C@H]1Oc2c(NC(=O)Nc3ccc4c(c3)OCO4)cccc2C(=O)N([C@H](C)CO)C[C@@H]1C,-1.28,–
CCN(C[C@H]1N[C@@](CC)(C(=O)OC)[C@H]2C(=O)N(Cc3ccccc3)C(=O)[C@@H]12)S(=O)(=O)c1ccc(C(F)(F)F)cc1,-1.39,–
O=C(OCC(=O)N1CCCCC1)c1ccc(OC(F)(F)F)cc1,3.48,–
Cc1ccc(Cl)cc1NC(=O)c1ccccn1,5.69,–
O=C(c1cc(-c2ccc(F)cc2)on1)N1CCN(c2ccc(F)cc2)CC1,1.19,–
CN(C)c1nc(=Nc2cccc(Cl)c2)ss1,2.77,–
Cc1ccccc1OCC(=O)Nc1nc(C)c(C(=O)N(C)C)s1,-0.0756,–
CCN(CC)C(=O)[C@H]1C[C@H](CC(=O)NCC23CC4CC(CC(C4)C2)C3)C(=O)N2CCc3c([nH]c4cc(CCC(=O)N(C)C)ccc34)[C@]12C,-0.656,–
O=C(COc1ccc2oc3c(c2c1)CCCC3)Nc1ccccn1,–,16.4 µM (active)
O=C1COc2ccc(C(=O)COC(=O)CCOc3ccccc3)cc2N1,-1.34,–
CCOC(=O)CCCCCC(=O)Nc1ccc2c(c1)CC(=O)N([C@@H](C)CO)C[C@H](C)[C@@H](CN(C)Cc1ccccc1)O2,1.2,–
Cc1c(C(=O)Nc2cccc(S(=O)(=O)N3CCOCC3)c2)oc2ccccc12,-4.37,–
CC1(C)CN(c2ccc(-c3ccnc4ncnn34)cc2)C1=O,–,12.6 µM (active)
COc1ccc(C(=O)NCCSc2ccccc2C)cc1,–,4.61 µM (active)
O=C(COC(=O)c1ccc2c(c1)OCCO2)NCc1ccccc1Cl,-2.4,–
